Most compounds without a hit are left out; they make up all but 3.3% or so of the library.
PfGluPho inh = PfG6PD (Plasmodium falciparum) enzyme inhibition. PfGluPho enzyme, NADPH resazurin-diaphorase fluorescence. inhibition, % at 20 µM. 350,000 tested, 0.78% active. AID 504690;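 active means inhibition reaching at least a set limit at 20 µM in the primary screen, cut at about 59% in these data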
UHRF1 MBD2 ctr = human UHRF1 methylated DNA binding inhibitors; UHRF1 binding to methylated oligo, TR-FRET; AID 687016; inhibition, % at 4.4 µM; 370,000 tested, 0.75% active; in the data active means inhibition above about 21%;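 further: UHRF1 SRA domain binding a hemimethylated CpG hairpin DNA probe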
Target sequence (Q96T88 whole entry, looked up, the tested form may be a part): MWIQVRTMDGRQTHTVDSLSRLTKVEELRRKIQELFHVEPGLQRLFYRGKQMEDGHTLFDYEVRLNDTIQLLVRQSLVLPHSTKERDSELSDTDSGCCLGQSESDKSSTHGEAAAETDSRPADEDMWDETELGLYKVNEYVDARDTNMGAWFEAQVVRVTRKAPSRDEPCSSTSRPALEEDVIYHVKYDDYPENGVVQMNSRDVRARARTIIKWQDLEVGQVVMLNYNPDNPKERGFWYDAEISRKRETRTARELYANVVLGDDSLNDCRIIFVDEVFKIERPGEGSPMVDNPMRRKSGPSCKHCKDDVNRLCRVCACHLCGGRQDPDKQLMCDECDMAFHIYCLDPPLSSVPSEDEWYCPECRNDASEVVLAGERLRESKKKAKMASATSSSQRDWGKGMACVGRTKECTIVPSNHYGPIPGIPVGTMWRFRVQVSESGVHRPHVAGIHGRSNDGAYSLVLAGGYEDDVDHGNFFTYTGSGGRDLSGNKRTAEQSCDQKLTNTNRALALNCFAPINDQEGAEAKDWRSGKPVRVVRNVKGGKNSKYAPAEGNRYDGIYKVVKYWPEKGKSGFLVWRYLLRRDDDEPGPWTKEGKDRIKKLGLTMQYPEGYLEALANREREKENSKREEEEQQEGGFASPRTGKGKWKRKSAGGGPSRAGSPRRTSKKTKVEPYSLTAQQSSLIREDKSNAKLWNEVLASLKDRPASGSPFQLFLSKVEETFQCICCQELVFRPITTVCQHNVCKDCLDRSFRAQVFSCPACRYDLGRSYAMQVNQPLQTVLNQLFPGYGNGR
PRMT1 inh = blocks human protein arginine methyltransferase 1; Q99873; recombinant PRMT1, activity-based probe fluorescence polarization; inhibition, % at 2.79 µM; 370,000 tested, 1.3% active;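 active means inhibition above about 21% made by adding two undisclosed values, limit read from the data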
PfM18AAP inh-1 = PfM18AAP enzyme inhibition | 290,000 tested, 1.2% active | recombinant PfM18AAP, H-Glu-NHMec fluorogenic cleavage | inhibition, % at 7.35 µM;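 active means inhibition above the campaign mean inhibition over all tested compounds plus 3 SD, cut at about 28% in these data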
MBD2 inh = blocks human MBD2 binding to methylated DNA; 370,000 tested, 0.31% active; inhibition, % at 4.4 µM; TR-FRET, MBD2 binding to methylated oligonucleotide; Q9UBB5; AID 686964; in the data active means inhibition above about 13%
PfM18AAP inh-2 = PfM18AAP inhibition, confirmation | shares compounds with PfM18AAP inh-1 | recombinant PfM18AAP, H-Glu-NHMec fluorogenic cleavage | inhibition, % at 7.35 µM | 2,400 tested, 28% active | AID 2170;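 active means mean inhibition over replicate wells above the hit cutoff set for the earlier primary screen, cut at about 29% in these data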
CTSL1 confirm = counter-screen for PFM18AAP inhibitors: confirmation of human cathepsin L inhibitors | shares compounds with PfM18AAP inh-1 | purified cathepsin L1, Z-Leu-Arg-MCA fluorescence | inhibition, % at 5.96 µM | 2,400 tested, under 10 active | AID 2178;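 active means average inhibition across replicates above the hit cutoff set in the earlier primary screen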
PfGluPho conf = PfG6PD inhibition, single-dose confirmed; inhibition, % at 20 µM; 2,400 tested, 34% active; shares compounds with PfGluPho inh; recombinant PfGluPho, NADPH-diaphorase-resazurin fluorescence;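 active means inhibition of at least 50% at 20 µM in any single replicate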
Diaphorase 10uM = inhibits diaphorase or oxidizes, flagging false PfG6PD hits; 820 tested, 39% active; shares compounds with PfGluPho inh; diaphorase-coupled resazurin reduction, fluorescence, NADPH 10 uM; inhibition, % at 20 µM;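 active means average inhibition reaching 50% or more with the compound at 20 µM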;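 further: resorufin red fluorescence formed as diaphorase reduces resazurin using NADPH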
Diaph ctr 30uM = counter-screen for P. falciparum G6PD inhibitors: diaphorase inhibitors, oxidizers; shares compounds with PfGluPho inh; Diaphorase/resazurin coupled assay, resorufin fluorescence, 30 uM NADPH; inhibition, % at 20 µM; 820 tested, 29% active; AID 504863;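 active means inhibition averaging 50% or more, tested at 20 µM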
PRMT1 confirm = confirmation of human PRMT1 inhibitors; shares compounds with PRMT1 inh; recombinant His-PRMT1, activity-based probe fluorescence polarization; 3,300 tested, 42% active; inhibition, % at 2.79 µM;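 active means mean inhibition across replicates above the hit cutoff derived for the earlier primary screen, cut at about 22% in these data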
Hits are given with their value; n = inactive; x = no result given; ! = repeats disagree.

SMILES	PfGluPho inh	UHRF1 MBD2 ctr	PRMT1 inh	PfM18AAP inh-1	MBD2 inh	PfM18AAP inh-2	CTSL1 confirm	PRMT1 confirm	others
CCCNC(=O)Cn1sc2nc(C)cc(C)c2c1=O	81	n	93	58	n	30	n	94	PfGluPho conf=68;Diaphorase 10uM=n;Diaph ctr 30uM=n
Cc1ccc2nc(SCC(=O)Nc3ccc4[nH]c(=O)[nH]c4c3)[nH]c2c1	n	n	n	x	n	x	x	x
Oc1ccc(NCc2ccc(OCc3ccccc3)cc2)cc1	66.1	n	33.9	45.8	n	n	n	n	PfGluPho conf=n
CN1CCN(C(=S)c2ccc(Br)cc2)CC1	59	n	41	47	n	n	n	44	PfGluPho conf=61;Diaphorase 10uM=n;Diaph ctr 30uM=n
O=C(/C=C/c1ccccc1)c1cc(Br)ccc(=O)c1O	n	n	34	54	n	n	n	28
Cc1ccc(Cn2c(SCCN3CCCCC3)nc3c2c(=O)[nH]c(=O)n3C)cc1	n	n	33.1	38.1	n	n	n	46.0
CN=c1scc(C)n1/N=C/c1ccc(O)c(O)c1O	88.2	n	26.1	47.4	n	n	n	x	PfGluPho conf=77.9;Diaphorase 10uM=n;Diaph ctr 30uM=n
CCOC(=O)N(C)C[C@H]1OCc2cn(nn2)CCCC(=O)N([C@@H](C)CO)C[C@@H]1C	x	n	n	x	n	x	x	x
Nc1c(C(=O)N2CCOCC2)sc2nc(N3CCOCC3)c3c(c12)CCCC3	66	n	34	37	n	n	n	n	PfGluPho conf=n
Cc1ccc(-c2csc3n[nH]c(=S)n23)cc1	63	n	61	63	n	52	n	n	PfGluPho conf=n
O=C(NC1CCCCN(Cc2cccc(F)c2)C1=O)c1ccc2ccccc2c1 (stereo not drawn)	x	n	n	x	n	x	x	x
CCN(CC)c1ccc(NS(=O)(=O)c2ccc(-c3ccc(=O)[nH]n3)o2)c(C)c1	n	n	42	45	n	n	n	n
COc1ccc(C(OC(=O)c2ccco2)C(=O)NC(C)(C)C)cc1 (stereo not drawn)	n	n	n	n	n	x	x	x
Cc1ccc(C(=O)Nn2c(O)c(C=C3N=c4ccccc4=N3)sc2=S)cc1	n	n	55	55	n	n	n	n
NS(=O)(=O)c1ccc(CCNC(=O)c2ccc[nH]c2=S)cc1	n	n	38.6	42.9	n	n	n	n
CCOC(=O)c1ccc(CC(=O)c2ccc(O)c(O)c2O)o1	n	24	43	48	n	n	n	n
Cc1ccc(OCCNC(=O)C2CC(=O)N(Cc3ccccc3)C2)cc1 (stereo not drawn)	n	n	n	x	n	x	x	x
O=[N+]([O-])c1ccc(Cl)c(S(=O)(=O)NC2=NCCC2)c1	n	n	n	x	n	x	x	x
CN1/C(=C\C(=O)c2cccs2)Sc2ccccc21	104.6	n	42.0	53.6	n	n	n	n	PfGluPho conf=62.4;Diaphorase 10uM=n;Diaph ctr 30uM=n
O=C(NC1CCCCCC1)c1ccc[nH]c1=S	n	n	48.8	53.2	n	n	n	n
CN(CCO)C(=O)c1nc[nH]c1C(=O)N1CCN(c2ccccc2)CC1	x	n	n	x	n	x	x	x
COc1cccc(NC(=O)c2sc3nc(N4CCOCC4)c4c(c3c2N)CCCC4)c1	n	n	32	50	n	n	n	n
CCn1c(=O)n(CC)c2cc(N3CCCC3)c(NC(=O)c3ccc(F)cc3)cc21	77.7	n	n	34.9	n	n	n	x	PfGluPho conf=n
OCCC1CN(C2CCN(c3ccccc3F)CC2)CCN1Cc1ccccc1 (stereo not drawn)	n	n	n	n	n	x	x	x
Cc1ccc(C)c(NC(=O)CNS(=O)(=O)c2ccc3[nH]c(=O)oc3c2)c1	x	n	n	x	n	x	x	x
